The target of test [1] is Rap guanine nucleotide exchange factor 3 (Homo sapiens) (UniProt O95398). The experiment in a line: Confirmatory qHTS for antagonist of cAMP-regulated guanine nucleotide exchange factor 3 (EPAC1) (AID 1645880). Note: nearly all actives have a fitted effect of over 55% in size. Note: potency is the fitted concentration of half-maximal effect. In short, it runs like this: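 Released BODIPY-GDP fluoresces less than Rap1-bound BODIPY-GDP; the signal is followed at 480/540 nm at 5-min intervals over 30 min, after 5 min at room temperature. Reactions contain 100 nM EPAC1, 250 nM RAP1B-BODIPY-GDP and 50 uM GDP; results are normalized to ATA and DMSO.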
Sequence of Rap guanine nucleotide exchange factor 3 (Homo sapiens) (O95398 whole entry, looked up): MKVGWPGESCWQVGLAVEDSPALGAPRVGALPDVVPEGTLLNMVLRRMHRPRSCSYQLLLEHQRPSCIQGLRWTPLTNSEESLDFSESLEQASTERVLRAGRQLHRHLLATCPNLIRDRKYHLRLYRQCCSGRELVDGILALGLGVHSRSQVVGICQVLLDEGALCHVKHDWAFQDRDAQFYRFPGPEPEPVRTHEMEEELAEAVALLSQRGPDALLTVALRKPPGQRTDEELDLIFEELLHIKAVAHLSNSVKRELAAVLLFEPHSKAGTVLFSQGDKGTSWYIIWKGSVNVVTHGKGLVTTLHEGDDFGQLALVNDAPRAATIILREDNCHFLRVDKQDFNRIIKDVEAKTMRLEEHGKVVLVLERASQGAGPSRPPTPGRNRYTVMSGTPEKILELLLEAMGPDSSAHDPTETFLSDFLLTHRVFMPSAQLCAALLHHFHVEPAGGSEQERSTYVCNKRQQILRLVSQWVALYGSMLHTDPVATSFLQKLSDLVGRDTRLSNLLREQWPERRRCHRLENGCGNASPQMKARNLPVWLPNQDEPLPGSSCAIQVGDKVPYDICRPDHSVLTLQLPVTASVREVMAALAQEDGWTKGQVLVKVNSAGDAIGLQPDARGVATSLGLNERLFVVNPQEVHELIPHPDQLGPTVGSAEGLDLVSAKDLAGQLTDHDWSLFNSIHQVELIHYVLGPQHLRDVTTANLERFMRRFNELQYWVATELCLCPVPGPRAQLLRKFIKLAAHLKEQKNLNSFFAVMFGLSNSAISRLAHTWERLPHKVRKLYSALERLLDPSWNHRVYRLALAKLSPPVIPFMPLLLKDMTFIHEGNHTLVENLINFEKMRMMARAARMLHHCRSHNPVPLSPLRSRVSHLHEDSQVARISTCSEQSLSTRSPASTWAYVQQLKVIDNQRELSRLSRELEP
On the technique in general: qHTS replaces the single test concentration by a dilution series.

For test [2] the target is unchanged. The test is described as follows: Confirmatory qHTS for agonist of cAMP-regulated guanine nucleotide exchange factor 3 (EPAC1) (AID 1645881).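 For activation: EPAC1 catalysed release of BODIPY-GDP from Rap1B seen as fluorescence loss; 100% = effect of cAMP agonist control.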 Note: nearly all actives have a fitted effect of over 75% in size. Note: potency is the fitted concentration of half-maximal effect.
The target of test [3] is Rap guanine nucleotide exchange factor 4 (Homo sapiens) (UniProt Q8WZA2). The test is described as follows: Confirmatory qHTS for agonist of cAMP-regulated guanine nucleotide exchange factor 4 (EPAC2) (AID 1645884). For activation: % is set by controls: 0 for no effect and ±100 for the full control effect.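 Note: nucleotide exchange releases bodipy-GDP from Rap1 and this lowers its fluorescence; nearly all actives have a fitted effect of over 65% in size.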 Note: potency is the fitted concentration of half-maximal effect.
Sequence of Rap guanine nucleotide exchange factor 4 (Homo sapiens) (Q8WZA2 whole entry, looked up): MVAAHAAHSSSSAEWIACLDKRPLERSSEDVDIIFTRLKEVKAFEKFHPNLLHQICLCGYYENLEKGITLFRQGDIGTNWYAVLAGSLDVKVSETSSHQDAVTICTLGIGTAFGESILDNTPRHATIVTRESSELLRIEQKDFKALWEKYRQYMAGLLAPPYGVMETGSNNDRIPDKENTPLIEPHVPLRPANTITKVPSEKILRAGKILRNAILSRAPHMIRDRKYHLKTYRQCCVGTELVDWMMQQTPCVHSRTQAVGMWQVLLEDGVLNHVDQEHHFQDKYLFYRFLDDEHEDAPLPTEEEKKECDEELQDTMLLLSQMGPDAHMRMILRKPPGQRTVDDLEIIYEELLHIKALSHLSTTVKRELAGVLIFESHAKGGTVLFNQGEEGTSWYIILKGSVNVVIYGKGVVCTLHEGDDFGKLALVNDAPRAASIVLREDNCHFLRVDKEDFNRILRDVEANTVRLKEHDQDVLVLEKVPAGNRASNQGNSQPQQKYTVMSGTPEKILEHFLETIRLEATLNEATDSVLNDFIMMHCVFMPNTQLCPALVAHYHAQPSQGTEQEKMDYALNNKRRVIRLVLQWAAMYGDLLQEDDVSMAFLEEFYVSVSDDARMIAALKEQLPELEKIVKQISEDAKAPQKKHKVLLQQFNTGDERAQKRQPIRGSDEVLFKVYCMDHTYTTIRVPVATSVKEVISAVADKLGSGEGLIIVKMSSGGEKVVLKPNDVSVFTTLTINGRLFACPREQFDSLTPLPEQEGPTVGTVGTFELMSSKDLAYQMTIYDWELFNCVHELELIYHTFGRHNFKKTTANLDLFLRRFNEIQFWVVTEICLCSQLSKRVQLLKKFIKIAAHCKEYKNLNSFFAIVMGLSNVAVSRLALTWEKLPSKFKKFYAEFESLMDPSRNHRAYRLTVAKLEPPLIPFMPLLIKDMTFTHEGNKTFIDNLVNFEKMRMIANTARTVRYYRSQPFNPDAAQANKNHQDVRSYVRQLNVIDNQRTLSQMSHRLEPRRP
For test [4] the target is unchanged. The test is described as follows: Confirmatory qHTS for antagonist of cAMP-regulated guanine nucleotide exchange factor 4 (EPAC2) (AID 1645885). For activity change, negative = inhibition: % is set by controls: 0 for no effect and ±100 for the full control effect. Note: nearly all actives have a fitted effect of over 25% in size. Note: potency is the fitted concentration of half-maximal effect.
Test [5] deals with Rap guanine nucleotide exchange factor 3 (Homo sapiens) (UniProt O95398). The experiment in a line: Counterscreen qHTS for antagonist of cAMP-regulated guanine nucleotide exchange factor 3 (EPAC1) (AID 1645888). Note: % of control where 0% means no effect. In short, it runs like this: (§1)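 Rap1B-BODIPY-GDP 250 nM + GDP 50 uM; cpds 7-pt, final 9.74 nM–152 uM (activator mode) or from 7.32 nM upwards (inhibitor mode); RT; FI 480/540 nm at 5 and 30 min, then ± cAMP, reread.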
In general terms: The purpose of a counterscreen is to sort out artefacts and off-target activity.

Test [6] shares this target. The test is described as follows: Counterscreen qHTS for agonist of cAMP-regulated guanine nucleotide exchange factor 3 (EPAC1) (AID 1645889). For activation: % of control where 0% means no effect. Note: nearly all actives have a fitted effect of over 40% in size. Note: potency is the fitted concentration of half-maximal effect. In short, it runs like this: as §1

Inconclusive results are not listed. Values without a mark were called inactive. Calls of active or inactive are those of the source. Calls come from the whole dose curve; as a rule, active = well fitted curve in the direction sought with a large enough effect; inconclusive = small, poorly fitted or top-dose-only effect, or another doubt; inactive = no such curve, though single readings can be large; an effect the other way counts as inactive or inconclusive.

Take `Nc1ncnc2c1nc(Br)n2[C@@H]1O[C@@H]2COP(=O)(O)O[C@H]2[C@H]1O`: the Potency in test [1] was 5.36 µM (active); in test [2], 7.08 µM (active); in test [3] it was 2.24 µM (active). Moreover, the Potency entry in test [4], in test [5] and in test [6] was “inactive” each time.

In the case of `O=C(CN(c1ccc(Cl)c(C(F)(F)F)c1)S(=O)(=O)c1ccccc1)N1CCc2ccccc2C1`, the Potency entry in test [1], in test [2], in test [3], in test [4], in test [5] and in test [6] was “inactive” in each case.

Regarding `CCCCOc1ccccc1Cn1c(=O)sc2ccccc21`, the Potency result in test [1], in test [2], in test [3], in test [5] and in test [6] was “inactive” each time. Besides, in test [4], the outcome was “inactive [at 12.7 µM]”.

Regarding `COc1cc(/C=C2\SC(=O)N(CC(=O)Nc3cccc(C)c3)C2=O)cc([N+](=O)[O-])c1O`, the results for the Potency in test [1] and in test [4] were 19 µM (active) and 47.8 µM (active), respectively. Moreover, the Potency entry in test [2], in test [3], in test [5] and in test [6] was “inactive” in each case.

`COc1cccc(C(c2nnnn2-c2c(C)cccc2C)N2CCN(C/C=C/c3ccccc3)CC2)c1OC` (stereo unspecified): the Potency entry in test [1], in test [2], in test [3], in test [4], in test [5] and in test [6] was “inactive” throughout.

With `CCCC[C@@H]1CNC(=O)C(=O)N1CCc1cccc(F)c1`, the Potency result in test [1], in test [2] and in test [4] was “inactive” each time. Also, the activation in test [3] was 9.22% [at 17.1 µM, percent relative to cAMP agonist control]; in test [6] it was -0.443% [at 30.8 µM]. The activity change, negative = inhibition in test [5] is -3.55% [at 30.8 µM].

As for `Cc1ccc(CN(C(=O)COc2cccc(Cl)c2)c2ccccn2)o1`, the Potency entry in test [1], in test [2], in test [3], in test [4], in test [5] and in test [6] was “inactive” throughout.

With `CCc1nnc(NC(=O)c2cc(-c3ccco3)nc3ccccc23)s1`, the Potency in test [1] was 21.3 µM (active). Besides, the Potency entry in test [2], in test [3], in test [4], in test [5] and in test [6] was “inactive” each time.

On to `COC(=O)c1scc(C#N)c1N/N=C(\C#N)S(=O)(=O)c1ccc(Cl)cc1`, for which the Potency in test [1] was 47.8 µM (active). For the same molecule, the Potency entry in test [2], in test [3], in test [4], in test [5] and in test [6] was “inactive” in each case.

In the case of `c1ccc(-c2nc(C3CCCCC3)c3ccccc3n2)cc1`, the Potency entry in test [1], in test [2] and in test [4] was “inactive” in each case. The activation in test [3] is 3.01% [at 17.1 µM, percent relative to cAMP agonist control]; in test [6], 34% [at 30.8 µM]. Besides, in test [5], the activity change, negative = inhibition was -1.41% [at 30.8 µM].

For `CC(=O)Nc1ccc(CNc2nc3cc(-c4ccsc4)sc3c(=O)n2C)cc1`, the Potency entry in test [1], in test [2] and in test [4] was “inactive” throughout. The activation in test [3] was -3.78% [at 17.1 µM, percent relative to cAMP agonist control]; in test [6], 36.9% [at 30.8 µM]. In test [5], the activity change, negative = inhibition is 16% [at 30.8 µM].

In the case of `CCc1ccc2oc(C(=O)Nc3ccccc3OC)cc(=O)c2c1`, the Potency result in test [1], in test [2], in test [3], in test [5] and in test [6] was “inactive” in each case. Besides, in test [4], the outcome was “inactive [at 12.7 µM]”.

Turning to `CCCCC(=O)Nc1cccc(NC(=O)c2ccccc2Br)c1`, the Potency result in test [1], in test [2], in test [3], in test [4], in test [5] and in test [6] was “inactive” in each case.

For `CCCCC(CC)Cn1c(Oc2ccccc2)nc2c1c(=O)n(C)c(=O)n2C` (stereo unspecified), the Potency result in test [1], in test [2], in test [3], in test [4], in test [5] and in test [6] was “inactive” each time.

For `O=C(COC(=O)c1ccc(O)cc1O)Nc1nnc(-c2ccccc2)o1`, the Potency entry in test [1], in test [2], in test [3], in test [5] and in test [6] was “inactive” in each case. Further, the Potency in test [4] is 84.9 µM (active).

For `CN1CCC/C1=C/C=C1\SC(=S)NC1=O`, the Potency entry in test [1], in test [4] and in test [5] was “inactive” each time. Further, the Potency was 89.1 µM (active) in test [2], 100 µM (active) in test [3] and 39.8 µM (active) in test [6].

Turning to `NS(=O)(=O)c1ccc(CCNC(=O)c2ccc3nccnc3c2)cc1`, the Potency in test [1] was 47.8 µM (active). Further, the Potency entry in test [2], in test [3], in test [4], in test [5] and in test [6] was “inactive” throughout.

Turning to `Cc1nc(=O)c(-c2ccccc2)c(C)n1CCCCCC(=O)O`, the Potency entry in test [1], in test [2] and in test [4] was “inactive” throughout. Also, the activation in test [3] is 0.623% [at 17.1 µM, percent relative to cAMP agonist control]; in test [6], 4.21% [at 30.8 µM]. Besides, the activity change, negative = inhibition in test [5] was -38.6% [at 30.8 µM].

Take `COCCOC(=O)C(C#N)c1nc2ccccc2nc1N1CCN(Cc2ccccc2)CC1` (stereo unspecified): the Potency entry in test [1], in test [2] and in test [4] was “inactive” in each case. Further, the activation is 10.5% [at 17.1 µM, percent relative to cAMP agonist control] in test [3] and 38.2% [at 30.8 µM] in test [6]. Moreover, in test [5], the activity change, negative = inhibition is 4.89% [at 30.8 µM].

On to `COc1ccccc1OCC(=O)Nc1cc(C(F)(F)F)ccc1-n1cncn1`, for which the Potency entry in test [1], in test [2] and in test [4] was “inactive” throughout. Further, the activation in test [3] is 2.73% [at 17.1 µM, percent relative to cAMP agonist control]; in test [6], 5.31% [at 30.8 µM]. In addition, the activity change, negative = inhibition in test [5] was -12% [at 30.8 µM].

Regarding `COC(=O)c1ccccc1NC(=O)CN1C(=O)COc2ccc(Cl)cc21`, the Potency result in test [1], in test [2], in test [3], in test [4], in test [5] and in test [6] was “inactive” each time.

Source of the values: PubChem BioAssay (NCATS).
